Molecules are shown by their SMILES. In all, about 6,200 compounds went through this assay and about 2,900 (47%) were called active. No stated cut-off is given here; in the data, active means inhibition above about 50%; inactive means the rest. So high a share suggests a set chosen from earlier hits. The list shows a part of the results.

A short description of the assay: Mycobacterium tuberculosis growth inhibition, primary screen (AID 1259343). To be noted: inhibition: at 10 µM, stronger effect = higher value; outcome: 10 uM.
The inhibition is the relative decrease from the control value, in per cent. Take `CC(=NNC(=S)NC(C)C)c1ccc(C(C)(C)C)cc1`: the inhibition is 5.89% (inactive).

For the compound `COc1cccc(-c2cc(CC(=O)NC3CCCC3)no2)c1`, the inhibition was 19.6% (inactive). With `Clc1ccc2c(c1)C(N1CCNCC1)=Nc1ccccc1O2`, the inhibition was 81.5% (active). Regarding `c1ccc(CCC2CCN(Cc3nc(COc4ccccc4)no3)CC2)cc1`, the inhibition entry was “inactive”. Regarding `Cc1ccc2nc(/C(Cl)=C/c3cccc(OCc4cccc(C#N)c4)c3)cc(=O)n2c1`, the inhibition is 32.1% (inactive).

On to `COc1cccc(-c2ccccc2NC(=O)C2CCN(Cc3ccc(OC)c(C)c3)CC2)c1`, for which the inhibition is 92% (active). As to `CC(=O)NCc1ccc(C(=O)Nc2ccc(Br)c(C)c2)cc1`, the inhibition was 93.7% (active). Regarding `COc1cccc(Nc2nc(C(N)COCc3ccccc3)cs2)n1` (stereo not drawn), the inhibition was 64.3% (active). On to `COC(=O)c1sccc1S(=O)(=O)Nc1cc(C)ccc1OC`, for which the inhibition was 54.2% (active). Regarding `CC(C)c1cc(C(=O)NC2CC2)nn1-c1nc2ccccc2s1`, the inhibition was 94.4% (active).

For the compound `CN(Cc1ccccc1)Cc1cc(C(=O)NCc2cccc(F)c2F)no1`, the inhibition is 38.5% (inactive). With `Cc1nnc(SCc2cccc3ccccc23)[nH]c1=O`, the inhibition is 88.9% (active). Consider `CN(C)CCNc1c2c(c(C#N)c3nc4ccccc4n13)CCCC2`, for which the inhibition is 20% (inactive). `CS(=O)(=O)c1nnnn1-c1ccccc1Cl`: the inhibition is 95.7% (active). For `Fc1ccc(Oc2cc(Cl)ncn2)cc1`, the inhibition is 73.1% (active). For the compound `c1ccc2c(c1)CCN(c1ncnc3c1oc1ccccc13)C2`, the inhibition was 19.2% (inactive). With `O=C(NCCC12CC3CC(CC(C3)C1)C2)c1ccc2c(=O)n3c(nc2c1)CCCCC3`, the inhibition is 67% (active). With `CCN(CC)CCN1CCN(c2ccnc3c(-c4cc(C(F)(F)F)cc(C(F)(F)F)c4)cnn23)CC1`, the inhibition is 37.6% (inactive).

Turning to `O=c1[nH]c2ccc(S(=O)(=O)Nc3ccc(Cl)cc3Cl)cc2s1`, the inhibition was 19% (inactive). On to `Oc1cccc2ccc(/C=C/c3ccccc3OC(F)F)nc12`, for which the inhibition was 100% (active). Regarding `Oc1ccc(-c2ccc(I)cc2)cc1`, the inhibition is 20.3% (inactive). For `CN(Cc1ccco1)C(=O)c1sc2cc(F)ccc2c1Cl`, the inhibition was 20.1% (inactive). For `CC(C)Oc1ncc(C(=O)N2CCc3ccc(O)cc3C2)cc1Cl` the value was 33.5% (inactive); for `O=C(NCc1cccc(-c2ncc(-c3ccc(F)cc3)[nH]2)c1)c1cccs1`, 22.9% (inactive); for `NC(=O)c1cc2c(cc1-c1cccc(C(F)(F)F)c1)OCO2`, 22.9% (inactive). With `S=C(NC1Cc2ccccc2C1)N1CCCC1`, the inhibition is 14.2% (inactive).

As to `CCc1cc(-c2n[nH]c(C)c2-c2nc3ccccc3s2)c(O)c(CN2CCN(C)CC2)c1O`, the inhibition is 10.5% (inactive). Take `CC(C)c1nc(CCNC(=O)C2CC2c2cccc(O)c2)cs1` (stereo not drawn): the inhibition was 39.2% (inactive).
